A selection: hits, their analogues and other compounds. The true share with any hit is near 12%.
HP1b chromo inh: blocks HP1-beta chromodomain binding to methylated histone tails | AID 540317 | actives 0.56% (n = 390,000) | P83916 | Potency, µM (top dose mostly 114 µM), most hits filed as inhibitors | AlphaScreen HP1-beta / biotin-H3K9me3 peptide binding; also: nearly all actives have a fitted effect of over 70% in size
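HP1-beta protein (50 nM final) preincubated 30 min at room temperature with biotinylated H3(1-18)K9me3 peptide (50 nM) in PBS pH 7.4, 0.01% Tween-20, then compound added for 30 min. AlphaScreen streptavidin donor/nickel chelate acceptor beads (10 ug/mL final), 30 min dark, luminescence read.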
BAZ2B inh: inhibitors of human BAZ2B bromodomain; Potency, µM (series often up to 114 µM), actives largely listed as inhibitors; AlphaScreen BAZ2B-H3K14Ac peptide displacement; Q9UIF8; actives 4.4% (n = 360,000); AID 504333; also: nearly all actives have a fitted effect of over 60% in size
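Inhibition is scored as reduced AlphaScreen emission. The BAZ2B/b-H3(5-23)K14Ac complex (50 nM each) in PBS pH 7.4, 0.01% Tween-20 meets compound (up to 110 uM) for 30 min at RT before bead addition.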
Sfp inh: Sfp phosphopantetheinyl transferase inhibition; Biochemical Sfp PPTase activity, qHTS; Potency, µM, most hits filed as inhibitors; actives 3.5% (n = 310,000); AID 1490;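 also: the enzyme is Sfp with the accession as filed and its product quenches rhodamine fluorescence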
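Compounds were incubated with enzyme (final 15 nM) for 15 min at room temperature before substrate addition started the reaction. Fluorescence at 525 nm excitation, 598 nm emission was recorded immediately and after 30 minutes.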
G9a block: G9a (human) methyltransferase inhibition | Q96KQ7 | G9a H3K9 monomethylation, AlphaScreen, 2 h | Potency, µM (titrated, usually from 102 µM), actives largely listed as inhibitors | actives 8.8% (n = 350,000) | AID 504332; also: nearly all actives have a fitted effect of over 75% in size
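Enzyme 20 nM + cpd, 15 min RT; add b-H3K9 pep 500 nM / SAM 20 uM; 2 h RT; anti-H3K9me1 Ab 0.5 ug/mL + SA donor / anti-rabbit acceptor beads 20 ug/mL each, 10 min; AlphaScreen read.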
JMJD2A Tudor inh: inhibitors of human JMJD2A Tudor domain | O75164 | AlphaScreen JMJD2A-Tudor / H3K4me3 peptide binding | Potency, µM (titrated, usually from 114 µM), most hits filed as inhibitors | actives 4.4% (n = 390,000) | AID 504339; also: nearly all actives have a fitted effect of over 50% in size
Each line names hits and unclear results; the compound was inactive in the other large screens; ! = not active in a repeat. Calls follow the shape of the dose curve; as a rule, active = well fitted curve in the direction sought with a large enough effect; inconclusive = small, poorly fitted or top-dose-only effect, or another doubt; inactive = no such curve, though single readings can be large; an effect the other way counts as inactive or inconclusive.

CC(C)c1ccc2c(c1)CCC1C(C)(CN)CCCC21C (configuration not stated)	Sfp inh 11.2µM
COc1ccc(C2CC(=O)N3C(=C2C#N)SCC3(O)c2ccccc2)cc1 (configuration not stated)	Sfp inh 50.1µM, JMJD2A Tudor inh inconclusive
Cc1ccc(NC(=O)C2=C(O)c3sccc3N(C)S2(=O)=O)cc1	JMJD2A Tudor inh inconclusive
COCCn1c(=O)c(-c2ccc(Cl)cc2)nc2cncnc21	none (no result: HP1b chromo inh, BAZ2B inh, JMJD2A Tudor inh)
O=c1cc(CN2CCN(c3ccccc3F)CC2)c2cc(O)c(-c3ccccc3)cc2o1	JMJD2A Tudor inh 89µM
CN(C)Cc1cc(C(C)(C)C)cc(C(C)(C)C)c1O	none
COC(=O)c1c(NC(=O)/C(C#N)=C/c2ccc(OC)cc2)sc2c1C(C(=O)OC)CC2 (configuration not stated)	none (no result: Sfp inh)
CCOC(=O)C1(C)C=C(Nc2ccc(C(=O)O)cc2)C(=O)N1c1ccc(C(=O)O)cc1 (configuration not stated)	none (no result: Sfp inh)
CC(OC(=O)c1ccc2c(c1)C(=O)N(Cc1ccncc1)C2=O)C(=O)Nc1cccc(Cl)c1Cl (configuration not stated)	G9a block 89µM
Cc1ccc2[nH]c(=O)c(CN(Cc3cccs3)S(=O)(=O)c3ccc4c(c3)OCCO4)cc2c1	G9a block 1µM
NC(=O)C1CCCN(C(=O)c2ccc(Cl)c(S(=O)(=O)N3CCc4ccccc43)c2)C1 (configuration not stated)	none (no result: Sfp inh)
S=C(Nc1ccc(Cl)cc1)c1nc2ccccc2[nH]1	HP1b chromo inh inconclusive, BAZ2B inh 45µM, JMJD2A Tudor inh inconclusive
CN(CC(=O)Nc1ccc(S(=O)(=O)N2CCCC2)cc1)Cc1c(F)cccc1Cl	none (no result: BAZ2B inh)
O=S(=O)(c1ccc(C2CCCCC2)cc1)N1CCN(c2cc(Cl)ccc2Cl)CC1	none (no result: Sfp inh)
O=C(CCCCCNc1nc(=S)[nH]c2ccccc12)N1CCN(c2ccccn2)CC1	G9a block inconclusive (no result: HP1b chromo inh, JMJD2A Tudor inh)
CN=C(Cc1ccccc1)C1=C(O)CC(C)(C)CC1=O	none
N#C/C(=C\N1CCOCC1)c1ccccc1	none
COc1cc(N)ccc1NC(=O)c1cccs1	G9a block 8.9µM
Nc1cccc(S(=O)(=O)N2CCN(S(=O)(=O)c3ccc4c(c3)OCCO4)CC2)c1	none (no result: HP1b chromo inh, BAZ2B inh, Sfp inh, G9a block)
COc1cc(OC)cc(C(=O)NCc2n[nH]c(=S)n2-c2ccccc2)c1	Sfp inh 89.1µM, JMJD2A Tudor inh 7.94µM
CCc1c(C)sc(NC(=O)c2cc(-c3ccco3)on2)c1C#N	Sfp inh inconclusive, G9a block 12.6µM
Cc1nnc(N2CCC(C(=O)NCCC(C)C)CC2)c2nn(-c3ccc(Cl)cc3)c(C)c12	none (no result: Sfp inh)
Cc1ccc2[nH]c(=O)c(CN(Cc3ccccc3)Cc3nnnn3C3CCCC3)cc2c1	BAZ2B inh inconclusive, Sfp inh 40µM, JMJD2A Tudor inh inconclusive
O=C(NC(=S)NCc1ccc(Cl)cc1Cl)c1ccco1	none (no result: BAZ2B inh, Sfp inh, G9a block)
Nc1nc(=S)c2n[nH]nc2[nH]1	JMJD2A Tudor inh 18µM (no result: BAZ2B inh, Sfp inh, G9a block)
Cc1cc(C(F)(F)F)nn1Cc1n[nH]c(=S)n1Cc1ccccc1	G9a block 1.8µM, JMJD2A Tudor inh inconclusive
O=C(Nc1ccc2c(c1)OCCO2)Nc1ccc2c(c1)OCO2	none
CCCCN(C)CCNC(=O)c1cc(-c2cccnc2)nc2ccc(S(=O)(=O)N3CCC(C)CC3)cc12	G9a block 50.1µM, JMJD2A Tudor inh inconclusive
O=C(NC1CCCC1)c1cc(S(=O)(=O)N2CCOCC2)c(Cl)cc1Cl	none
O=c1/c(=C/c2ccccn2)sc2nc3ccccc3n12	G9a block 50µM, JMJD2A Tudor inh inconclusive
Cc1cccc(CNc2ncncc2-c2ccc3c(c2)OCO3)c1	none (no result: HP1b chromo inh, BAZ2B inh, G9a block, JMJD2A Tudor inh)
CN(C)c1ccc(CN(C(=O)COc2ccc(F)cc2)C2CCS(=O)(=O)C2)cc1 (configuration not stated)	BAZ2B inh inconclusive, G9a block inconclusive
O=[N+]([O-])c1cc(S(=O)(=O)N2CCOCC2)ccc1N1CCCC1	none
CCOC(=O)c1ccccc1NC(=O)c1sc2ncn(Cc3cccc(F)c3)c(=O)c2c1C	none (no result: Sfp inh)
O=C1NC(=S)NC(=O)C1=Cc1ccccc1C(=O)O	JMJD2A Tudor inh 25.1µM (no result: BAZ2B inh, Sfp inh, G9a block)
COc1cccc(NC(=O)CSc2nccn2-c2cccc(OC)c2)c1	BAZ2B inh inconclusive, G9a block 40µM, JMJD2A Tudor inh inconclusive
COc1ccc(NC(=O)C(Cc2ccccc2)n2cccc2)c(OC)c1 (configuration not stated)	BAZ2B inh 35µM!, G9a block inconclusive
CCn1c(C(C)NC(=O)c2cccc(C)c2)nc2ccccc21 (configuration not stated)	G9a block inconclusive
CCCNC(=O)OC[C@@H]1O[C@H](CCO/N=C(\C)CCC(=O)OC[C@@H]2O[C@H](C#Cc3ccccc3)C=C[C@@H]2Oc2ccc(C)cc2)C=C[C@@H]1Oc1ccc(OC)cc1	none (no result: HP1b chromo inh, BAZ2B inh, G9a block, JMJD2A Tudor inh)
COc1ccc(C2c3c(nc(CCCc4ccccc4)[nH]c3=O)Oc3ccc4ccccc4c32)cc1OC (configuration not stated)	none (no result: HP1b chromo inh, BAZ2B inh, Sfp inh, G9a block)
CCOc1cc2[nH]c(=S)n(CCCN3CCOCC3)c(=O)c2cc1OCC	JMJD2A Tudor inh 56.2µM
CN1CCN(c2ccc(-c3nc(-c4ccccc4)no3)cc2[N+](=O)[O-])CC1	BAZ2B inh inconclusive (no result: Sfp inh)
CCn1c(C)cc(/C=C2\NC(=O)N(Cc3ccccc3)C2=O)c1C	G9a block 13µM, JMJD2A Tudor inh 89µM
[O-]/C(=C(\C(=S)Nc1ccc(SC(F)F)cc1)[n+]1cccc(CO)c1)c1ccc(Cl)s1	BAZ2B inh 31.6µM, Sfp inh inconclusive, G9a block 25.1µM, JMJD2A Tudor inh inconclusive
COCCN(CCOC)Cc1c(O)ccc2c1O/C(=C\c1ccco1)C2=O	BAZ2B inh 71µM, Sfp inh 40µM, G9a block 4.5µM
O=C(O)Cn1cc(C(=S)N2CCOCC2)c2ccccc21	Sfp inh 50.1µM, G9a block inconclusive
Cc1ccc(-c2nnn(CC(=O)N(Cc3cccs3)C(C(=O)NC(C)(C)C)c3ccc(C)o3)n2)o1 (configuration not stated)	G9a block inconclusive
O=C(O)CSc1sc(=S)sc1SCC(=O)O	Sfp inh 79.4µM, G9a block 44.7µM, JMJD2A Tudor inh inconclusive
CC(C)(C)C1CCC(=NNc2nc3ccccc3[nH]2)CC1 (configuration not stated)	BAZ2B inh inconclusive, G9a block 40µM
COc1ccc(NC(=O)CC2C(=O)N(c3ccc(OC)cc3)C(=O)N2C(C)C)cc1 (configuration not stated)	BAZ2B inh inconclusive, G9a block 56.2µM
